Experimental data from PubChem BioAssay (NCATS).
Results filed as inconclusive are left out. Entries that show only a call come without a potency. Activity calls are given as the source filed them. Calls come from the whole dose curve; as a rule, active = well fitted inhibition curve with a large enough effect; inconclusive = small, poorly fitted or top-dose-only effect; inactive = flat fitted curve, though single readings scatter.

Test: BET inhibitor-based combinations targeting novel dependencies in MECOM-rearranged (r) AML: AML-194 cell line (AID 2202237; note: nearly all actives have a fitted effect of over 40% in size)
Conditions: AML-194 (MECOM-r AML) viability, CellTiter-Glo, 48 h; series mostly up to 46 µM
Method in brief: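 A 48 hr incubation preceded viability reading by CellTiter-Glo, with 15 min room-temperature development. Dose series had 11 points; normalization used DMSO and empty wells; AUC was computed and mean-centered per line as Z-AUC.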
Potency is the fitted concentration of half-maximal effect.

SMILES	Potency	viability (% of control)
O=C(O)C[C@H](O)C[C@H](O)/C=C/c1c(C2CC2)nc2ccccc2c1-c1ccc(F)cc1	13.2 µM (active)	
COc1cc2c(NC3CCN(CC4CCCCC4)CC3)nc(N3CCCN(C(C)C)CC3)nc2cc1OCCCN1CCCCC1	16.6 µM (active)	
CC(C)N(CCCNC(=O)Nc1ccc(C(C)(C)C)cc1)C[C@H]1O[C@@H](n2ccc3c(N)ncnc32)[C@H](O)[C@@H]1O	inactive	
Cc1cnc(Nc2cccc(CN3CCOCC3)c2)nc1Nc1cccc(S(=O)(=O)NC(C)(C)C)c1	1.32 µM (active)	
C[C@@]1(c2cc(-c3cncnc3)c(F)cc2F)CCSC(N)=N1	inactive	
CCN(CCO)CCCC(C)Nc1ccnc2cc(Cl)ccc12 (stereo not drawn)		88% [at 5.12 µM] (inactive)
CC(C)N(CCCNC(=O)Nc1ccc(C(C)(C)C)cc1)C[C@H]1O[C@@H](n2cc(Br)c3c(N)ncnc32)[C@H](O)[C@@H]1O	23.5 µM (active)	
CCCCOc1nc(N)c2c(n1)N(Cc1cccc(CN3CCCC3)c1)CC(=O)N2	inactive	
Nc1ncnc2c1c(-c1cccc(OCc3ccccc3)c1)cn2C1CC(CN2CCC2)C1 (stereo not drawn)	16.6 µM (active)	
Cc1nc(C(=O)NCC(=O)O)c(O)c2ccc(Oc3ccccc3)cc12	inactive	
OCCn1cc(-c2cnc3nnn(Cc4ccc5ncccc5c4)c3n2)cn1	inactive	
COc1cc(C)c(Sc2cnc(NC(=O)c3ccc(CNC(C)C(C)C)cc3)s2)cc1C(=O)N1CCN(C(C)=O)CC1 (stereo not drawn)	14.8 µM (active)	
Cc1nnc(C(C)C)n1C1CC2CCC(C1)N2CCC(NC(=O)C1CCC(F)(F)CC1)c1ccccc1 (stereo not drawn)	inactive	
Cc1nn(C)c(COc2ccc(N3CCN(S(=O)(=O)N(C)C)CC3)cc2)c1-c1cccc2c(CCCOc3cccc4ccccc34)c(C(=O)O)n(CCN3CCOCC3)c12	inactive	
Cc1cc(C)cc(NC(=O)Cc2ccc(OC(C)(C)C(=O)O)cc2)c1	inactive	
OC(c1ccc(-c2ccc(CN3CCN(Cc4ccncc4)CC3)cc2)c(F)c1)(C(F)(F)F)C(F)(F)F	inactive	
Cn1cncc1C(N)(c1ccc(Cl)cc1)c1ccc2c(c1)c(-c1cccc(Cl)c1)cc(=O)n2C (stereo not drawn)	20.9 µM (active)	

SMILES	Potency	viability (% of control)
CN(C)N(C)C(=O)[C@@]1(Cc2ccccc2)CCCN(C(=O)[C@@H](Cc2c[nH]c3ccccc23)NC(=O)C(C)(C)N)C1	inactive	
CC(C)(C)NC(=O)Nc1cccc(Nc2ncc(F)c(NC(C)(C)CO)n2)c1	5.9 µM (active)	
C=C1[C@H](CO)[C@@H](O)C[C@@H]1n1cnc2c(=O)[nH]c(N)nc21	inactive	
CNC(=O)c1ccc(N2C(=S)N(c3cnc(C#N)c(C(F)(F)F)c3)C(=O)C23CCC3)cc1F	inactive	
Cc1ccc2nc(NC(=O)CSc3nc4c(c(=O)n3-c3ccccc3)SCC4)sc2c1	inactive	
CC1(C)Cc2c(-c3ccccc3)c(-c3ccc(Cl)cc3)c(CC(=O)O)n2C1	inactive	
Cc1cc(Nc2ncnc3ccc(-c4ccc(CNCCS(C)(=O)=O)o4)cc23)ccc1Oc1ccn2ncnc2c1	inactive	
CCOc1cc2c(c(F)c1OCC)C(=N)N(CC(=O)c1cc(N3CCOCC3)c(OC)c(C(C)(C)C)c1)C2	10.5 µM (active)	
COc1cc2c(cc1OC)CN(CCc1ccc(NC(=O)c3cccc4c(=O)c5cccc(OC)c5[nH]c34)cc1)CC2	inactive	
O=C(O)Cn1nnc(-c2cc(N3CCC(Oc4cc(F)ccc4Br)CC3)no2)n1	inactive	
O=C(NC[C@H](O)CN1CCc2ccccc2C1)c1cc(NC2COC2)ncn1	inactive	
CCNCc1nc2c(N)nc3ccccc3c2n1CC(C)(C)O	inactive	
COc1cccc(Nc2c(C(N)=O)cnc3c(C)cc(S(=O)(=O)c4cccc(C(=O)N(C)C)c4)cc23)c1	inactive	
C=Cc1cc(O)cc2nc(-c3ccc(O)c(F)c3)oc12	inactive	
CC1(C)CCC(c2ccc(Cl)cc2)=C(CN2CCN(c3ccc(C(=O)NS(=O)(=O)c4ccc(N[C@H](CCN5CCOCC5)CSc5ccccc5)c(S(=O)(=O)C(F)(F)F)c4)cc3)CC2)C1	0.833 µM (active)	
CCN(c1cc(-c2ccc(CN3CCOCC3)cc2)cc(C(=O)NCc2c(C)cc(C)[nH]c2=O)c1C)C1CCOCC1	inactive	
